Test [1] in a line: qHTS Validation Assay to Find Inhibitors of Chronic Active B-Cell Receptor Signaling (AID 485345; active means well fitted curve in the direction sought with a large enough effect in the main read-out, with a control signal flat, not every such curve was filed as active;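 further: 0% = untreated basal cells and 100% = 10 µM MG-132 proteasome inhibitor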). A digest of the protocol: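 TMD8 ABC-DLBCL cells stably carrying doxycycline-inducible IkappaBalpha–green luciferase fusion plus unfused red luciferase; compounds 46 uM to 3 nM, 4 h at 37C with doxycycline. Corrected green/red luminescence ratio normalized to 10 uM MG-132 and basal cell wells; curves fitted.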

Test [2] concerns the target Beta-2 adrenergic receptor (Homo sapiens) (UniProt P07550). The test can be described thus: qHTS validation assay of beta-arrestin-biased ligands of beta2-adrenergic receptor (AID 485366). Further: 0% is about no effect. An outline of the steps:
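Agonist activity is measured as luciferase luminescence downstream of beta-arrestin recruitment to recombinant beta2-AR in Tango cells. Exposure lasts 18 hr at 37 degrees C, and curves are categorized by r2, response size and activity.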

Test [3] has as its target ATP-dependent 6-phosphofructokinase (Trypanosoma brucei brucei) (UniProt O15648). The test can be described thus: qHTS Validation Assay to Find Inhibitors of T. brucei phosphofructokinase (AID 485368). Particulars: outcome: dose series up to 57.5 µM. An outline of the steps: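 Inhibition derived from concentration-response curves of luminescence, ranked by r2, response size and curve class; the underlying reaction used 1.25 nM PFK, 0.1 mM ATP and 0.5 mM F6P, 45 min, room temperature.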

A short description of test [4]: Quantitative high throughput screen for delayed death inhibitors of the malarial parasite plastid, 96 hour incubation (AID 488745).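 Further: luciferase-expressing P. falciparum in erythrocytes at 2% hematocrit and 0.1% parasitemia; series mostly up to about 29 µM; on the % scale 0 is the no-effect control and ±100 the full control effect; nearly all actives have a fitted effect of over 70% in size.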 An outline of the steps:
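Readout is firefly luciferase luminescence from an integrated reporter in P. falciparum; lower signal marks inhibited growth. Cultures at 2% hematocrit and 0.1% parasitemia were treated with compound across two generations (96 h, 37 C, 5% CO2).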

A short description of test [5]: Quantitative high throughput screen for delayed death inhibitors of the malarial parasite plastid, 48 hour incubation (AID 488752). Further: on the % scale 0 is the no-effect control and ±100 the full control effect; nearly all actives have a fitted effect of over 65% in size. A digest of the protocol: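 First, compound was pinned into RPMI 1640 medium containing 0.5% Albumax. Next, reporter-parasite-infected erythrocytes were added to 2% hematocrit and 0.1% parasitemia. After 48 h at 37 C under 5% CO2, luciferase detection reagent was added and luminescence read.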

Test [6] addresses Thioredoxin reductase 1, cytoplasmic (Rattus norvegicus) (UniProt O89049). The test can be described thus: qHTS Assay for Substrates of Mammalian Selenoprotein Thioredoxin Reductase 1 (TrxR1) (AID 488772).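 Further: series mostly up to about 57 µM; 0% is about no effect; a drop in NADPH fluorescence below the no-compound background marks a TrxR1 substrate.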 A digest of the protocol:
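In this dual-purpose format, potential substrates are identified from the first fluorescence read after selenite addition, not from the 8-minute delta. Rat enzyme is preincubated with NADPH and then with compound at ~22 deg C.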

Test [7] shares this target. The test can be described thus: qHTS Assay for Inhibitors of Mammalian Selenoprotein Thioredoxin Reductase 1 (TrxR1) (AID 488773).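 Further: drop in NADPH fluorescence over an 8 min run after selenite addition; series mostly up to about 57 µM; on the % scale 0 is the no-effect control and ±100 the full control effect; nearly all actives have a fitted effect of over 40% in size.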 Particulars: Potency: inhibition. An outline of the steps: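 Inhibition is scored from the loss of NADPH fluorescence between first and last reads of an 8-min kinetic run. Selenite (400 uM) was the substrate, added after 15 min compound preincubation at room temperature.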

In test [8] the target is Flap endonuclease 1 (Homo sapiens) (UniProt P39748). In words: qHTS Validation Assay for the Inhibitors of Human Flap endonuclease 1 (FEN1) (AID 488816). Further: on the % scale 0 is the no-effect control and ±100 the full control effect. An outline of the steps:
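Enzyme reagent 10 nM; cpds pinned; 15 min RT preinc.; substrate 50 nM final; reads t=0 and 15 min; no-enzyme buffer wells as neg. control; normalized data, 4-parameter Hill fit.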

In test [9] the target is M-phase phosphoprotein 8 (Homo sapiens) (UniProt Q99549). In words: qHTS Validation Assay for Inhibitors for MPP8 Chromodomain Interactions with Methylated Histone Tails (AID 488949).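 Further: AlphaScreen signal from MPP8 chromodomain bound to biotinylated H3K9me3 peptide; top concentration of the series differs between compounds; on the % scale 0 is the no-effect control and ±100 the full control effect; nearly all actives have a fitted effect of over 55% in size.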 A digest of the protocol: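 AlphaScreen proximity signal from streptavidin donor and Ni-chelate acceptor beads (10 ug/mL each) reported binding of MPP8 to trimethyl-K9 H3(1-18) peptide, both at 50 nM. The complex formed 30 min before a 30 min compound exposure at room temperature, in PBS pH 7.4.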

The target of test [10] is Chromobox protein homolog 1 (Homo sapiens) (UniProt P83916). In words: qHTS Validation Assay for Inhibitors of HP1-beta Chromodomain Interactions with Methylated Histone Tails (AID 488953).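 Further: loss of AlphaScreen luminescence from HP1-beta binding biotinylated H3K9me3 peptide; series mostly up to about 110 µM; on the % scale 0 is the no-effect control and ±100 the full control effect; nearly all actives have a fitted effect of over 50% in size.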 A digest of the protocol:
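Disruption of preformed HP1-beta:H3K9me3 peptide complexes (both 50 nM, PBS pH 7.4 with 0.01% Tween-20) is measured by AlphaScreen after 30 min compound exposure at room temperature, using streptavidin donor and nickel chelate acceptor beads at 10 ug/mL final.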

The target of test [11] is Methanococcus maripaludis chaperonin (MmCpn) (UniProt Q6LX38). The test can be described thus: High-Throughput Screening for Modulators of Cytosolic Chaperonin Activity: MmCpn Primary Screen (AID 488978).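 Further: 50 nM MmCpn enzyme hydrolysing 30 µM ATP at 37 °C; 0% is about no effect.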 A digest of the protocol: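 ATPase activity of 50 nM MmCpn was assayed with 30 uM ATP, 10 minutes at 37C, after a 5 min compound preincubation at room temperature. ADP production was read as HTRF emission at 590 and 665 nm.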

The target of test [12] is Transient receptor potential cation channel subfamily V member 1 (Homo sapiens) (UniProt Q8NER1). The test can be described thus: HTS Assay for Compounds that Act as Enhancers of the Vanilloid Receptor 1 (AID 488979). Further: 0% is about no effect. A digest of the protocol: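 TRPV1 cells loaded with Fluo-8 calcium dye; compound added and Ca2+ signal (ex 480/em 520 nm) followed 3 min, then capsaicin at EC20 added and read 2 more min to detect enhancement.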

Test [13] deals with D(1A) dopamine receptor (Homo sapiens) (UniProt P21728). In words: HTS Assay for Allosteric Agonists of the Human D1 Dopamine Receptor: Primary Screen for Agonists (AID 488981). Further: 0% is about no effect. An outline of the steps:
(§1)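 Tetracycline-induced HEK293 Trex D1 cells with forced coupling to calcium, loaded with no-wash calcium dye; kinetic fluorescence read 180 s after compound addition for agonism, then a further 180 s after an EC20 dopamine challenge for potentiation.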

Test [14] has the same target. In words: HTS Assay for Allosteric Agonists of the Human D1 Dopamine Receptor: Primary Screen for Potentiators (AID 488982). Further: 0% is about no effect. An outline of the steps: as §1
For test [15] the target is unchanged. In words: HTS Assay for Allosteric Agonists of the Human D1 Dopamine Receptor: Primary Screen for Antagonists (AID 488983).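 Further: calcium flux response to an EC80 dopamine challenge measured with no-wash dye; on the % scale 0 is the no-effect control and ±100 the full control effect; nearly all actives have a fitted effect of over 65% in size.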 A digest of the protocol:
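Kinetic fluorescence at 1 cycle/sec tracked intracellular calcium in force-coupled, tetracycline-inducible HEK293 T-REx D1 cells. Loss of response to an EC80 dopamine dose, given 180 s after compound, marked antagonists.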

Test [16] addresses ATP-dependent 6-phosphofructokinase (Trypanosoma brucei brucei) (UniProt O15648). In words: qHTS Assay to Find Inhibitors of T. brucei phosphofructokinase: hit validation (AID 492961). Further: series mostly up to about 51 µM; on the % scale 0 is the no-effect control and ±100 the full control effect. A digest of the protocol: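 Luminescence from ADP-Glo reports ADP generated as T. brucei PFK (1.25 nM) phosphorylates 0.5 mM fructose-6-phosphate using 0.1 mM ATP. Reactions ran 45 min at room temperature, pH 8.0.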

Test [17] can be described thus: Validation screen for small molecules that induce genotoxicity in human embryonic kidney (HEK293T) cells expressing luciferase-tagged ELG1 (AID 493106). Further: 0% is about no effect. An outline of the steps:
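Cells were dispensed at 2,000 per well, then 23 nL compound or DMSO was pinned in. After 16 hr at 37 °C and 5% CO2, ONE-Glo reagent was added. Luciferase activity was measured following 30 min at room temperature.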

In test [18] the target is ATPase family AAA domain-containing protein 5 (Homo sapiens) (UniProt Q96QE3). The test can be described thus: Validation screen for small molecules that inhibit ELG1-dependent DNA repair in human embryonic kidney (HEK293T) cells expressing luciferase-tagged ELG1 (AID 493107).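 Further: cells co-treated with the DNA-damaging agent 5-fluorouridine alongside compound; series mostly up to about 46 µM; on the % scale 0 is the no-effect control and ±100 the full control effect; inhibitors lower the ELG1-luciferase luminescence signal; nearly all actives have a fitted effect of over 70% in size.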 A digest of the protocol:
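Cells are dispensed in 1536-well format, then 5-fluorouridine and compound are pinned in. After a 16 hr incubation at 37 °C and 5% CO2, ONE-Glo is added and luciferase measured on a CCD imager.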

Test [19] in a line: Nrf2 qHTS screen for inhibitors: Validation (AID 493153; active means well fitted inhibition curve with a large enough effect in the main read-out, with a control signal flat, not every such curve was filed as active). Particulars: viability change: measured here: cytotoxicity max response. A digest of the protocol:
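A549 ARE_Fluc, 5% FBS OPTI-MEM; cpd titration, 18-24 h, 37°C/5% CO2. Read 1: CellTiter-Fluor (Ex 405/Em 525), cytotox. Read 2: luciferase lum, Nrf2 activity.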

Test [20] in a line: qHTS for Inhibitors of Cell Surface uPA Generation: Validation Assay (AID 493164).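 Further: RAW 264.7 macrophage cells exposed to compound for 18 h; 0% is about no effect.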 A digest of the protocol: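 ATP-Lite luminescence read-out: ATP remains high when uPA activity-dependent LF translocation into the cytoplasm is blocked. RAW 264.7 cells, 18 h compound exposure at 37 C; 7-point titration, 2.45 nM to 38.3 uM final.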

The structures appear in SMILES notation. Where “and” joins values, the source holds several entries; their conditions need not be identical. Equal values may be shown once. Inconclusive results are not listed. Calls of active or inactive are those of the source. Unless noted, the call rests on the fitted dose curve; in most records, active means well fitted curve in the direction sought with a large enough effect; inconclusive means small, poorly fitted or top-dose-only effect, or another doubt; inactive means no such curve, though single readings can be large; an effect the other way counts as inactive or inconclusive.

D(1A) dopamine receptor (Homo sapiens), sequence (P21728 whole entry, looked up): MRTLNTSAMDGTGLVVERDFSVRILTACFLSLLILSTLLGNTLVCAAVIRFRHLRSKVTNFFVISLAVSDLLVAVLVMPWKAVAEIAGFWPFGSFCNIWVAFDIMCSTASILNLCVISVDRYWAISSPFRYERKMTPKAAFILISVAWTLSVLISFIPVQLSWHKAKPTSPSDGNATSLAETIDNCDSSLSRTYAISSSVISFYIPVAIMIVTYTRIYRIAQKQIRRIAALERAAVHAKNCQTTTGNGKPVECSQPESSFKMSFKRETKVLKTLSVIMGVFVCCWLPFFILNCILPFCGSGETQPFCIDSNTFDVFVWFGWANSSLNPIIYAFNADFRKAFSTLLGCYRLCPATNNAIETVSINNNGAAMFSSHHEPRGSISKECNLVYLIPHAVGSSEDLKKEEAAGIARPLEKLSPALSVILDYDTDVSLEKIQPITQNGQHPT
Thioredoxin reductase 1, cytoplasmic (Rattus norvegicus), sequence (O89049 whole entry, looked up): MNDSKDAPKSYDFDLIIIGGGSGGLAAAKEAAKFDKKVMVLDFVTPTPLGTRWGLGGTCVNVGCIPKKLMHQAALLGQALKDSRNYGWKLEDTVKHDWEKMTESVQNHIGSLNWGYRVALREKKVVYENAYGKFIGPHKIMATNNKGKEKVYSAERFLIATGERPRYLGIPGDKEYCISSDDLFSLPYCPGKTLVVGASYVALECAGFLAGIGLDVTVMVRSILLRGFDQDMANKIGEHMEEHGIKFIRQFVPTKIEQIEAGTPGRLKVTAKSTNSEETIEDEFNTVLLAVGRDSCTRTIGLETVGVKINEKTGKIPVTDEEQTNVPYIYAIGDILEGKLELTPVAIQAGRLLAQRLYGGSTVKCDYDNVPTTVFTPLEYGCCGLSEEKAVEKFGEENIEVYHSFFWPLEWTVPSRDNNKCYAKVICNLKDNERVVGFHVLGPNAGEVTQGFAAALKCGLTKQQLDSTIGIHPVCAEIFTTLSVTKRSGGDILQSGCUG
Transient receptor potential cation channel subfamily V member 1 (Homo sapiens), sequence (Q8NER1 whole entry, looked up): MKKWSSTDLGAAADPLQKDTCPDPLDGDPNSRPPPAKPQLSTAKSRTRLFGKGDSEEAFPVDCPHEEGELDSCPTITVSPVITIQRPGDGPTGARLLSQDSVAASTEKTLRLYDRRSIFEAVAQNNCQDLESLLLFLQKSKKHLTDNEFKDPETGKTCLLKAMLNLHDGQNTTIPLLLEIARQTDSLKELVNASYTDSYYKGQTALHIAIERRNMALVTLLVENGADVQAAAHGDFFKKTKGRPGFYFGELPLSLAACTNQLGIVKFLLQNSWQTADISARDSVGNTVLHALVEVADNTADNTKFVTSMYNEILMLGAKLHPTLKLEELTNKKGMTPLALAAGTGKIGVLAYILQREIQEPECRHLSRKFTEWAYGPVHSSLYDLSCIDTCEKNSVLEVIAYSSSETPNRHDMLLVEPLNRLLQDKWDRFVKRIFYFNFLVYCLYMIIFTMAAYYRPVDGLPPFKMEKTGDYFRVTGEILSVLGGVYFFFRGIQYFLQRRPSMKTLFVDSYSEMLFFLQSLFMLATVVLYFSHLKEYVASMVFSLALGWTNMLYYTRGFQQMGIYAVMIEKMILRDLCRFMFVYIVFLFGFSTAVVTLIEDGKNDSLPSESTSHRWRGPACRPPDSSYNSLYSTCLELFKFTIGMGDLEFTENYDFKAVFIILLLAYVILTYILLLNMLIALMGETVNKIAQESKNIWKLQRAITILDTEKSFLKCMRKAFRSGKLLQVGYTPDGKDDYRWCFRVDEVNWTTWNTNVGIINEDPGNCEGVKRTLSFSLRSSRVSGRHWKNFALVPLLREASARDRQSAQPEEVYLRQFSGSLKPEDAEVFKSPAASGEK
Flap endonuclease 1 (Homo sapiens), sequence (P39748 whole entry, looked up): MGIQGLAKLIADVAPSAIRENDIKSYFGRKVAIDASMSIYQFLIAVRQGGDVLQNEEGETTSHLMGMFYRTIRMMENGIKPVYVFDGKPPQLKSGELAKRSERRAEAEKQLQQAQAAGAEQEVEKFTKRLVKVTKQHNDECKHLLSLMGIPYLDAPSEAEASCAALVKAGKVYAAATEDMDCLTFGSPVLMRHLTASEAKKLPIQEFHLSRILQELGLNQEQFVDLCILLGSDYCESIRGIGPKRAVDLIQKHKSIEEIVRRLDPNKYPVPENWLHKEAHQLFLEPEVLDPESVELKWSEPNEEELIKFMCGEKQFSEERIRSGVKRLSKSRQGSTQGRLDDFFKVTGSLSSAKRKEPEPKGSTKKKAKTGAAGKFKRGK
Methanococcus maripaludis chaperonin (MmCpn), sequence (Q6LX38 1-543): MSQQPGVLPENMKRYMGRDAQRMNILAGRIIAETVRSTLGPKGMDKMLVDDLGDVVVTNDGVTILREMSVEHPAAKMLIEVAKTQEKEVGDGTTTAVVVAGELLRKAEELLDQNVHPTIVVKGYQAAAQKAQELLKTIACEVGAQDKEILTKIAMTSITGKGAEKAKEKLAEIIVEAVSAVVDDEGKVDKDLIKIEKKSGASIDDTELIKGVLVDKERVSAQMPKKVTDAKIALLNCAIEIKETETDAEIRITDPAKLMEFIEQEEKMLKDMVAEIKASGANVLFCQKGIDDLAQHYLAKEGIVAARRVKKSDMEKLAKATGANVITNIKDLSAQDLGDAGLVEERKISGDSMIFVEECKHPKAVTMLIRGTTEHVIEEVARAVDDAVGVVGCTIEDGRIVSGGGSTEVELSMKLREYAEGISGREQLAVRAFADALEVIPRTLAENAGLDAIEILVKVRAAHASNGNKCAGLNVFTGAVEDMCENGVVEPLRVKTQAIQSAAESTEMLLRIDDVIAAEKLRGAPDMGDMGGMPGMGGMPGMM
Beta-2 adrenergic receptor (Homo sapiens), sequence (P07550 whole entry, looked up): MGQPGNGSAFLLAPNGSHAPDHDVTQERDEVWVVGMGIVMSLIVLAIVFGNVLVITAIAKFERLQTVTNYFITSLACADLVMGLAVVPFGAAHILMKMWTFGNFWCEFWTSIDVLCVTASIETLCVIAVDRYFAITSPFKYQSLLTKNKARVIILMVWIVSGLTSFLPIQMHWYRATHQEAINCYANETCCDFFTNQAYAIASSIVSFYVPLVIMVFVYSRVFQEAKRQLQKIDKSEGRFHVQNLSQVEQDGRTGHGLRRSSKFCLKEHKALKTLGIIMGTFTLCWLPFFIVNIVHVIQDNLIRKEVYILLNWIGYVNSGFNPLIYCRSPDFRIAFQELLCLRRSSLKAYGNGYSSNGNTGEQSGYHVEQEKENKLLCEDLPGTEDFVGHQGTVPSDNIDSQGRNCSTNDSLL
M-phase phosphoprotein 8 (Homo sapiens), sequence (Q99549 whole entry, looked up): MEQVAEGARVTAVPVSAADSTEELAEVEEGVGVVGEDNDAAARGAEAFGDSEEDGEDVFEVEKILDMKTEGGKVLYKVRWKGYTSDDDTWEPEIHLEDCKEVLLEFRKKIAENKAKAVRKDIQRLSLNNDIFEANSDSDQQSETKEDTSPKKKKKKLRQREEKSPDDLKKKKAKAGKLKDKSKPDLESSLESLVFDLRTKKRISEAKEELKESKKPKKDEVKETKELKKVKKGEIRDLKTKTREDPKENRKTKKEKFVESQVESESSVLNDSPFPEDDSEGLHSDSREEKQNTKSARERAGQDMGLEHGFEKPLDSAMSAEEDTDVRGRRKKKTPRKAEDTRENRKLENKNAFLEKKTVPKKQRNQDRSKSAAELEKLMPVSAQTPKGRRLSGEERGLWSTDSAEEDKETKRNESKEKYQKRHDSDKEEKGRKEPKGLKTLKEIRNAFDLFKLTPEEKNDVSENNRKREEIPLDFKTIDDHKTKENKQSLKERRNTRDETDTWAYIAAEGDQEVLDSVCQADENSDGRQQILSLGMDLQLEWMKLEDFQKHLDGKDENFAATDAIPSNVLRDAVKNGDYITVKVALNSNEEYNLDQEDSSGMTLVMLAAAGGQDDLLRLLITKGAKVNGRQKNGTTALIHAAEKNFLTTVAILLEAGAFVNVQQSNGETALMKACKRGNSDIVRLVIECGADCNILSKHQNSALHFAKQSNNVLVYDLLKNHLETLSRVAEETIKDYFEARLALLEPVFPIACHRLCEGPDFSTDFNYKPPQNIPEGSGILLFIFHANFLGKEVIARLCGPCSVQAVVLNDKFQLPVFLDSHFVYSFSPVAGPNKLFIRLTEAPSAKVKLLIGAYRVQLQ
ATP-dependent 6-phosphofructokinase (Trypanosoma brucei brucei), sequence (O15648 whole entry, looked up): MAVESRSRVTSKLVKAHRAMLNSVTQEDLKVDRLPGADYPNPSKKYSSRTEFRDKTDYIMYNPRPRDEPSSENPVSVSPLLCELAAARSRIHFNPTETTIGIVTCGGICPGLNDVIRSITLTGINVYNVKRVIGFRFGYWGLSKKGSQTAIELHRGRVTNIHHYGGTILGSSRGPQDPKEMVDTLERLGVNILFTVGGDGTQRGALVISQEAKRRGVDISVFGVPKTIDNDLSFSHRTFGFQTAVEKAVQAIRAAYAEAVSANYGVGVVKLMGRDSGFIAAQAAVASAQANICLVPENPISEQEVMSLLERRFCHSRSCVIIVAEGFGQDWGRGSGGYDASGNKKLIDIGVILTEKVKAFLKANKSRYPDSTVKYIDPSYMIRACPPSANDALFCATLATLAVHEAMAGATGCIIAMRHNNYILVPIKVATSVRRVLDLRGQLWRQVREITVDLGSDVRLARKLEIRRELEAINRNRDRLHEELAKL
Chromobox protein homolog 1 (Homo sapiens), sequence (P83916 whole entry, looked up): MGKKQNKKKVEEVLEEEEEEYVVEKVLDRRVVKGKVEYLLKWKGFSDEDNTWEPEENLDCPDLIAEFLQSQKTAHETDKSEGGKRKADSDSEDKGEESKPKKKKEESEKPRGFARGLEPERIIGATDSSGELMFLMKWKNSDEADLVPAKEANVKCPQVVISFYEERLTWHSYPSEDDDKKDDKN

With `C[N+](C)(C)CCCCCC[N+](C)(C)C`, the result in test [1], in test [2], in [3], in test [5], in [8] and in [11] was inactive. Besides, the result in [12], in test [13], in test [14], in test [16], in test [18] and in [19] was inactive. Besides, in [20], the molecule was classed as inactive. Also, the Potency entry in test [4], in [6], in [7], in test [9], in test [10] and in test [15] was “inactive” throughout. Further, the Potency entry in [17] was “inactive”. In addition, the viability change in test [19] was -1.95% and 3.05%.
Turning to `CC(=O)c1ccc(S(=O)(=O)NC(=O)NC2CCCCC2)cc1`, the result in test [1], in test [2], in [3], in test [5], in test [11] and in [12] was inactive. The outcome in [13], in test [14], in test [18], in [19] and in test [20] was inactive. For the same molecule, the Potency result in test [4], in test [6], in [7], in test [9], in test [10] and in test [15] was “inactive” in each case. The Potency result in [17] was “inactive”. Besides, in test [19], the viability change came out at 1.61%.
`CCN1CCC[C@H]1CNC(=O)c1cc(S(N)(=O)=O)ccc1OC`: the molecule was called inactive in test [1], in test [2], in test [5], in [8], in test [11] and in test [12]. For the same molecule, the call in [13], in test [14], in [16], in [18], in [19] and in [20] was inactive. The Potency entry in test [4], in [6], in [7], in test [9], in [10] and in test [15] was “inactive” in each case. The Potency entry in [17] is “inactive”. Also, in test [19], the viability change is -14.1%.
Consider `CCN(CC)CCNC(=O)c1ccc(N)cc1`, for which the result in test [1], in test [2], in test [3], in test [5], in test [11] and in [13] was inactive. For the same molecule, the result in [14], in test [18], in test [19] and in test [20] was inactive. Also, the Potency result in test [4], in test [6], in test [7], in test [9], in test [10] and in test [15] was “inactive” each time. In test [17], the Potency result is “inactive”. Also, the viability change in [19] is -14%.

The record behind these values is PubChem BioAssay (NCATS).
